According to PubChem BioAssay (NCI):
Where “and” joins values, the source holds several entries; their conditions need not be identical. Identical values can stand only once. This is part of a sample that, as a whole, favours compounds with a hit. Of some 79,000 tested, about 15% had one in any assay. No stated cut-off is given here; in the data, active means growth inhibition above about 70%; inactive means the rest.

Tests used:
[1] = NCI Yeast Anticancer Drug Screen. Data for the rad50 strain (AID 155);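 further: 0% = growth of vehicle-only cultures of the same strain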; details: S. cerevisiae rad50 strain growth inhibition, stronger effect = higher value; at 50.0 µM unless noted
Outline: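 Relative growth inhibition (compound vs vehicle) was measured in yeast with a defined repair-gene alteration.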

[2] = NCI Yeast Anticancer Drug Screen. Data for the mec2-1 strain (AID 157); details: S. cerevisiae mec2-1 strain, stronger effect = higher value; at 50.0 µM unless noted
Outline: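 Readout is yeast growth inhibition, normalised to vehicle-treated controls, in the mec2-1 strain exposed to compound.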

[3] = NCI Yeast Anticancer Drug Screen. Data for the sgs1 mgt1 strain (AID 161);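 further: 0% = growth of cultures given vehicle only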; details: S. cerevisiae sgs1 mgt1 strain, stronger effect = higher value; at 50.0 µM unless noted
Outline: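 Percent growth inhibition was derived by comparing compound-exposed mutant yeast with vehicle-exposed cultures. The strain carries alterations in DNA damage repair.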

[4] = NCI Yeast Anticancer Drug Screen. Data for the cln2 rad14 strain (AID 165);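 further: 0% = growth equal to vehicle treated cultures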; details: S. cerevisiae cln2 rad14 strain, stronger effect = higher value; at 50.0 µM unless noted
Outline: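 Relative to vehicle controls, growth inhibition of compound-treated cln2 rad14 yeast was recorded.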

[5] = NCI Yeast Anticancer Drug Screen. Data for the bub3 strain (AID 167); details: S. cerevisiae bub3 mutant strain, stronger effect = higher value; at 50.0 µM unless noted
Outline: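 Screening used yeast with an engineered genetic alteration affecting cell cycle control. Compound-exposed cultures were compared with vehicle cultures, and reduced growth was taken as inhibition.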

[6] = NCI Yeast Anticancer Drug Screen. Data for the mlh1 rad18 strain (AID 175); details: S. cerevisiae mlh1 rad18 strain growth inhibition, stronger effect = higher value; at 50.0 µM unless noted
Outline: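 Test agents were incubated with a yeast strain of defined genotype (DNA damage repair defect). Inhibition of growth was derived by comparison with vehicle-exposed cultures.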

Measured: growth inhibition

COc1nc2nccnc2c(=O)n1C
inactive: [1] -18.2% | [2] -4.65% | [3] -16.5% | [4] 14.4% | [5] -7.55% | [6] -3.3%

O=c1c2ccccc2c(=O)n2n1-c1cccc(c1)CSSCc1cccc-2c1
inactive: [1] -16.9% | [2] 2.7% | [3] -10.6% | [4] -3.45% | [5] 0.2% | [6] -12.8%

COc1cc(C(=O)c2cc3c(cc2C(=O)O)OCO3)cc(OC)c1OC
inactive: [1] -7.6% | [2] 0.85% | [3] 2.9% | [4] -30.6% | [5] 8.5% | [6] -2.05%

CC12C(=O)C(C(c3ccccc3)=C1c1ccccc1)C1C(=O)OC(=O)C12 (stereo not given)
inactive: [1] -6.8% | [2] 2.8% | [3] -0.15% | [4] -1.6% | [5] -11.9% | [6] -6.65%

CCOC(=O)c1ccc(N=C2S/C(=C\C(=S)Nc3ccccc3)N(c3ccccc3)C2=Nc2ccc(C(=O)OCC)cc2)cc1
inactive: [1] 14.3% | [2] 4.85% | [3] 12.4% | [4] 13.6% | [5] 19.2% | [6] 12.4%

OCC(O)Cc1ccccc1 (stereo not given)
inactive: [1] -7% | [2] -12.8% | [3] 3.2% | [4] -13.1% | [5] -1.8% | [6] 5.05%

C=CC[N+]1(CCOC(=O)C(c2ccccc2)C2C=CCC2)CCCC1 (stereo not given)
inactive: [1] -17.1% | [2] 1.35% | [3] -6.9% | [4] -13.8% | [5] -13.9% | [6] -22.4%

c1ccc2c3c([nH]c2c1)CCCC3
inactive: [1] -1.6% | [2] 1.2% | [3] -10.2% | [4] -31.4% | [5] 11.5% | [6] -1.25%

Clc1nc2n(c1/C=C/c1cccs1)CCS2
inactive: [1] 28.4% | [2] 23.2% | [3] 56.4% | [4] 13.9% | [5] 20.6% | [6] 59.5%

CC1CC(C)(O)C2C3(C)CCCC2(COC3=O)C12CCC1(CCOC1=O)O2 (stereo not given)
inactive: [1] 0.9% | [2] -23.5% | [3] 25.3% | [4] 3.8% | [5] -0.6% | [6] 2.9%

CN(C)C(=O)C(c1ccccc1)C(c1ccccc1)N(C)C=O (stereo not given)
inactive: [1] -3.5% | [2] -2.2% | [3] 0.2% | [4] -3.3% | [5] -8.3% | [6] 25.1%

O=C1CCc2nc(-c3ccccc3)ncc21
inactive: [1] 9.25% | [2] 0% | [3] 1.95% | [4] -5.55% | [5] -2.2% | [6] -0.8%

COc1cc2c3c([nH]c2c(OC)c1OC)CCN(Cc1ccccc1)C3
inactive: [1] -27.7% | [2] -15.1% | [3] -10.2% | [4] 6.1% | [5] -0.7% | [6] 10.8%

Cc1cccc(NC(=O)Nc2ccccc2Cl)n1
inactive: [1] 23.5% | [2] -3.6% | [3] 24.4% | [4] 25.7% | [5] 13.2% | [6] 16.6%

CCC1CN2CCc3cc(OC)c(OC)cc3C2CC1=O (stereo not given)
inactive: [1] -11.3% | [2] -5.4% | [3] -8.65% | [4] -2.65% | [5] 1.15% | [6] -22.1%

COC(=O)C1C(O)C(C)C(O)C(C)(O)/C=C/C=C(C)C(=O)Nc2c(C)c(OC(C)=O)c3c(c2O)C(=O)C(C)=C2OCOC(=C23)C(C)=CC(C)(O)C(O)C(C)C1OC(C)=O (stereo not given)
inactive: [1] 4.6% | [2] -19.9% | [3] 5.5% | [4] 4.05% | [5] 3.05% | [6] 18.8%

CC(C#N)C(=O)O (stereo not given)
inactive: [1] -3.55% | [2] -5.85% | [3] -15.7% | [4] -8.15% | [5] -8.15% | [6] -18.5%

CC(O)C1(O)CCCCC1 (stereo not given)
inactive: [1] -11.8% | [2] -1.95% | [3] -2.05% | [4] -29.6% | [5] -13.2% | [6] -14.8%

CCCCC(/C=C(\C(C)=O)C(=O)OCC)CC (stereo not given)
inactive: [1] -5.95% | [2] -39.1% | [3] -28.1% | [4] -10.5% | [5] -37% | [6] -40.6%

CCCCCCCCCCCCCCCCCC(=O)N1CCN(C(=O)CCCCCCCCCCCCCCCCC)C1
inactive: [1] 30.4% | [2] -18.3% | [3] -4.3% | [4] -19.2% | [5] -1.25% | [6] 1.05%

CC1=C(C(=O)Nc2cc(=O)n(C)c(=O)n2C)C(c2cccc([N+](=O)[O-])c2)C(C(=O)Nc2cc(=O)n(C)c(=O)n2C)=C(C)N1
inactive: [1] 8.7% | [2] 32.1% | [3] 24.9% | [4] 21.9% | [5] 24.4% | [6] 41.8%

C=C(C)C(=O)Oc1ccccc1/C=C/C(=O)CCCCCC
inactive: [1] -8.45% | [2] -14.1% | [3] -20.4% | [4] -9.1% | [5] -11% | [6] 4.4%

CC(C)(C)C1CCC2c3c([nH]c4ccccc34)C3C(=O)N(c4cc(Br)cc(Br)c4)C(=O)C3C2C1 (stereo not given)
inactive: [1] 14.3% | [2] 9.15% | [3] 7.75% | [4] 18.9% | [5] 21.8% | [6] -46.5%

CC(Nc1ncc2c(n1)-c1ccccc1OC2)C(=O)O (stereo not given)
inactive: [1] -2.45% | [2] 2.1% | [3] -11.4% | [4] -7.8% | [5] -31.4% | [6] 16.3%

O=C(O)/C=C/C(=O)NCCCCCCNC(=O)/C=C/C(=O)O
inactive: [1] 4.55% | [2] -26.4% | [3] 2% | [4] -8.7% | [5] -16.9% | [6] -15.1%

CSc1ccc(Cl)cc1
inactive: [1] 6% | [2] -4.55% | [3] 1.7% | [4] 16.9% | [5] -1.2% | [6] 16.1%

COC1OCC(N=[N+]=[N-])C(OS(C)(=O)=O)C1OS(C)(=O)=O (stereo not given)
inactive: [1] -1.65% | [2] -4.3% | [3] 6.85% | [4] -6.75% | [5] -16.4% | [6] -34.5%

CNC(=O)NC(c1ccc(F)cc1)c1cc2c(cc1O)OCO2 (stereo not given)
inactive: [1] -2.2% | [2] -16.4% | [3] -2.4% | [4] 12.6% | [5] -1.8% | [6] 12.4%

O=C(Nc1ccc(C(=O)O)cc1)Nc1cccc(Cl)c1
inactive: [1] -6.15% | [2] 2.1% | [3] -9.55% | [4] -14.3% | [5] 0.65% | [6] 7.4%

COc1ccc2c3c([nH]c2c1N)C(C)NCC3 (stereo not given)
inactive: [1] -11.4% | [2] -18.9% | [3] 4.2% | [4] 13.3% | [5] -18.3% | [6] 0.4%

CC1OC(n2cnc3c(NC(=O)c4ccccc4)ncnc32)C(O)C2OC12 (stereo not given)
inactive: [1] -1.15% | [2] -3.05% | [3] 8.75% | [4] 13.4% | [5] 2.95% | [6] 14.8%

Cc1ccc(C(=O)c2ccc([N+](=O)[O-])cc2)cc1
inactive: [1] -21.1% | [2] -20.4% | [3] -34.5% | [4] -50% | [5] 8.3% | [6] -41.1%

Nc1nc(-c2ccco2)cc(-c2ccco2)n1
inactive: [1] -23.4% | [2] -23.2% | [3] -18.8% | [4] 12.8% | [5] -20.1% | [6] -31.1%

Cc1cc(Cl)ccc1OCC(=O)NCCO
inactive: [1] 33.4% | [2] 19.9% | [3] 13.8% | [4] 10.4% | [5] 2.8% | [6] 12%

CCN(CC)c1ccc2cc(C(=O)Nc3ccccc3)c(=N)oc2c1
inactive: [1] 15.5% | [2] 5.45% | [3] 1.8% | [4] 13.7% | [5] -20.2% | [6] -39.1%

CCC1([N+](C)(C)C)CSC1C (stereo not given)
inactive: [1] 5.15% | [2] 2.9% | [3] 4.35% | [4] -26.6% | [5] -8.65% | [6] -0.95%

CC(=O)[CH-]C(=O)c1ccccc1.CC(=O)[CH-]C(=O)c1ccccc1.CC1(C)OCC(C2OC3OC(C)(C)OC3C2[O-])O1.CC[O-].[Ti+4] (stereo not given)
inactive: [1] 41.4% | [2] 24.1% | [3] 35.5% | [4] 23% | [5] 31.2% | [6] 33.4%

CC[N+](CC)(CC)CCOc1nc(OCC[N+](CC)(CC)CC)nc(OCC[N+](CC)(CC)CC)n1
inactive: [1] 11.8% | [2] 11% | [3] 10.3% | [4] 9.1% | [5] 17.1% | [6] 35%

CCC(SC(CC)(CC)C(=O)O)C(N)=O (stereo not given)
inactive: [1] -9.9% | [2] 0.05% | [3] -8.15% | [4] -23% | [5] -6% | [6] -8.1%

C/C(CC1(O)C(=O)Nc2ccccc21)=N\O (stereo not given)
inactive: [1] -1.95% and -34.7% | [2] -8.5% and -46.1% | [3] -30.6% | [4] 8.6% | [5] -16.2% | [6] 6.55% and -10%
